A selection: hits, their analogues and other compounds. The true share with any hit is near 2.5%.
VACV Venus inh – vaccinia inhibition (Venus reporter) | actives 0.46% (n = 330,000) | Potency, µM (series often up to 36.5 µM), without a hit: top-dose activity change, negative = inhibition, most hits filed as inhibitors | Vaccinia virus Venus reporter expression, fluorescence; calls by dose curve; tested in A549 cells; note: nearly all actives have a fitted effect of over 30% in size
Vaccinia mCherry – vaccinia inhibition (mCherry reporter). Vaccinia virus mCherry reporter infection, fluorescence. Potency, µM (top dose mostly 36.5 µM), without a hit: at the highest dose activity change, negative = inhibition, actives largely listed as inhibitors. actives 0.63% (n = 310,000); calls by dose curve; tested in A549 cells; note: nearly all actives have a fitted effect of over 35% in size
Lassa entry inh – blocks Lassa virus binding to or entry into cells | Lassa virus pseudotype entry inhibition, cell reporter | Potency, µM (top dose mostly 37.9 µM), for the others: at the highest dose activity change, negative = inhibition, usual class: inhibitors | actives 1.2% (n = 300,000) | AID 540256; calls by dose curve; tested in HEK293 cells; note: nearly all actives have a fitted effect of over 50% in size
Marburg entry inh – inhibitors of Marburg virus binding or cell entry; Marburg virus pseudotyped entry inhibition, cell reporter; Potency, µM (highest dose often 37.8 µM), for the others: at the top dose activity change, negative = inhibition, most hits filed as inhibitors; actives 1.8% (n = 300,000); calls by dose curve; tested in HEK293 cells
Active calls of the source: *; i = inactive; ? = inconclusive; / = no result shown; ! = not confirmed by another sample; [ ] = remark or other dose. % is set by controls: 0 for no effect and ±100 for the full control effect; potency is the fitted concentration of half-maximal effect.

SMILES	VACV Venus inh	Vaccinia mCherry	Lassa entry inh	Marburg entry inh
C=C(C)COc1ccc(-c2n[nH]c(C)c2-c2ccc(Br)cc2)c(O)c1	?	?	0.37µM*	?
COc1ccccc1NC(=O)CN1CCN(CC(=O)Nc2ccc(OCc3ccccc3)cc2)CC1	?	/	11µM*	?
Cc1ccc(N(CC(=O)NCCc2ccc(F)cc2)S(=O)(=O)c2ccc(Cl)c([N+](=O)[O-])c2)c(C)c1	/	/	23µM*	?
COc1cccc(/C=C2\SC(=S)N(CCC(=O)NCCc3ccc(O)cc3)C2=O)c1	?	11µM*	?	?
CCOC(=O)[C@@]1([C@@H](NC(=O)OC)c2ccccc2)CCCC1=O	/	/	/	12%[14.2 µM]
Cc1ccc(S(=O)(=O)N2CCOCC2)cc1NC(=O)CSc1nnc2cc(C)c3ccccc3n12	-29%	-15%	?	?
CC(=O)C1=NN(c2ccccc2)C(c2cccs2)N1c1ccc(N(C)C)cc1 (stereo not drawn)	/	/	21µM*	?
CCOC(=O)C1CCN(c2cc3c(cc2NC(=O)c2ccccc2Cl)n(C)c(=O)n3C)CC1	-10%[7.34 µM]	-1%[7.34 µM]	2.5µM*	?
Cc1ncc2c(c1CNC(=O)c1ccc3c(c1)OCO3)CCN(C(=O)c1noc3c1CCCC3)C2	-4%	-7%	/	/
COc1ccc(C)cc1NS(=O)(=O)c1cc(C)ccc1C	/	/	4%	-1%
CN1CCN(c2ccc(NC(=O)c3cccc(OCc4ccccc4)c3)cc2)CC1	-23%	/	-17%	22µM*
COc1ccccc1N1CCN(CCn2c(=O)c3c(c4ccccc4n3C)n(C)c2=O)CC1	-9%	-16%	/	/
COCCn1c(=O)[nH]c(=O)c2c1nc(-c1ccc(-c3ccc(Cl)cc3[N+](=O)[O-])o1)n2Cc1ccccc1	?	?	10µM*	?
c1coc(CNc2nc[n+]3c4c2ncn4CC3)c1	-8%	-12%	/	/
COc1cc(/C=C2\CC/C(=C\c3cc(OC)c(OC)c(OC)c3)C2=O)cc(OC)c1OC	-17%	-9%	-22%	?
CC(=O)c1sc(N/N=C\c2cccc(Br)c2)nc1C	?	?	14µM*	?
Cc1cc(C(=O)CSc2nnnn2-c2ccc(O)cc2)c(C)n1Cc1ccc2c(c1)OCO2	/	/	?	13%
COc1cc(C=CC(=O)c2cc(OC)c(OC)c(OC)c2)cc(OC)c1OC	?	-2%	7.9µM*	?
COc1ccccc1/C=C/C(=O)c1ccc(NC(C)=O)cc1	?	?	11µM*	13µM*
C[C@H](N[C@@H](C)CCc1ccccc1)[C@H](O)c1ccc(O)cc1	/	/	/	-44%
COc1ccc(-c2n[nH]c3c2C(c2ccc(OC)c(OC)c2)N(c2ccccc2)C3=O)cc1 (stereo not drawn)	/	/	?	7.3µM*
CC(=O)Oc1c(C)cc(Cl)cc1C(=O)Nc1ccc([N+](=O)[O-])cc1Cl	/	/	3.7µM*	1.5µM*
c1ccc(C2NCCc3c2[nH]c2ccccc32)cc1 (stereo not drawn)	/	/	/	23%[14.2 µM]
Cc1cc(C(C)(C)CC(C)(C)C)ccc1OCCOCC[N+](C)(C)Cc1ccccc1	10µM*	10µM*	/	/
O=C(NNc1ccc(F)cc1F)c1cccs1	-13%	-9%	/	/
SMILES	VACV Venus inh	Vaccinia mCherry	Lassa entry inh	Marburg entry inh
O=C(C1CCN(c2ncnc3c2nc2n3CCCCC2)CC1)N1CCN(c2cccc(Cl)c2)CC1	-18%	-8%	-21%[46.1 µM]	/
CC1(C)S[C@@H]2C(C(=O)O)NC(=O)N2C1C(=O)O (stereo partly drawn)	-21%	i	/	/
CC(=O)N(C)c1ccc(OCC(O)Cn2c3ccc(Cl)cc3c3cc(Cl)ccc32)cc1 (stereo not drawn)	-8%	-3%	?	11µM*
COc1cccc(CN2CCC3(CCC(CNC(=O)c4ccco4)O3)CC2)c1OC (stereo not drawn)	5%	-7%	/	/
COc1ccc(CCNc2cc(C)nc3c(-c4ccccc4OC)cnn23)cc1OC	-12%	-14%	-8%[46.1 µM]	11µM*
COc1ccc(Cl)cc1CN1C(=O)NC2(CCCCCC2)C1=O	-11%	-26%	22%[46.1 µM]	-9%[46.1 µM]
CC(=O)N1CCN(CCS(=O)(=O)c2cc(Cl)ccc2Cl)CC1	?	?	-3%	-17%
COc1ccc(N[C@H]2CC(=O)N(C)C2=O)cc1	/	/	/	4%
O=C(Nc1ncccc1O)c1cc2ccccc2o1	-23%	-22%	1.3µM*	?
Cc1cc(C)c(C(=O)/C=C/c2ccco2)c(=O)[nH]1	-1%	-16%	-7%	2%[46.1 µM]
COc1ccc(N2C(=O)c3ccccc3NC2c2ccc(OC)c(COc3ccc(NC(C)=O)cc3)c2)cc1 (stereo not drawn)	-12%	?	/	/
COC(=O)[C@]12C[C@@H]3CCN(C(=O)N[C@@H]1c1ccccc1)[C@@]32C	/	/	?	76%[14.2 µM]
COc1cccc(CNCCc2c[nH]c3ccccc23)c1	-10%	?	?	11µM*
O=C1CC(c2ccccc2)CC2=C1C(c1ccccn1)Nc1ccccc1N2 (stereo not drawn)	-10%	-5%	-14%	5%
COc1cc(=O)n2c(c1C(=O)NC(C)c1ccco1)CCN(C(=O)c1[nH]c(C)cc1C)CC2 (stereo not drawn)	-17%	i	/	/
CN(C)CCC(=O)N1c2ccccc2Sc2ccc(Cl)cc21	-7%	?	0%	?
COc1ccc(CCC(=O)Nc2ccc(C)c(S(=O)(=O)N(C)C)c2)cc1OC	-15%	-7%	-1%	11µM*
Cc1c(CN2CCOc3ccc(C(C)(O)COc4ccccc4)cc3C2)cnn1C (stereo not drawn)	5%	-16%	/	/
NC(=S)N/N=C1\CC(c2ccc3c(c2)OCCO3)Oc2ccc(F)cc21 (stereo not drawn)	?	11µM*	?	?
COc1cc(CN2CCC(N3CCC(C(=O)N4CCCC4)CC3)CC2)cc2c1OCO2	-26%	-3%	-14%[46.1 µM]	?
O=C(CSc1nc2ccccc2c(=O)n1-c1ccccc1)N1CCc2ccccc2C1	-25%	-12%	10µM*	?
COc1cc(-c2ccc3c(=O)c4ccccc4n(C)c3c2)cc(OC)c1OC	?	-19%	/	/
Nc1cc(OC(=O)c2ccco2)nn1S(=O)(=O)c1ccc(F)cc1	-10%	-12%	3%	2%
Cc1ccc(NCC(=O)N/N=C\c2ccc[nH]2)cc1	-18%	?	?	3.2µM*
COc1ccc2c(c1)OC(C)CN(CC(=O)NCc1cn[nH]c1-c1ccc(F)cc1)C2 (stereo not drawn)	8%	-8%	/	/
SMILES	VACV Venus inh	Vaccinia mCherry	Lassa entry inh	Marburg entry inh
OC(CCN1CCCCC1)(c1ccccc1)C1CC2C=CC1C2 (stereo not drawn)	/	/	?	6.5µM*
CN(C)c1ccc(/C=C/c2cccc3cc4ccccc4nc23)cc1	16µM*	11µM*	/	/
S=C(Nc1ccc(CN2CCCCC2)cc1)Nc1cccc(Cl)c1Cl	-14%	-4%	?	11µM*
CN(Cc1cnc2nc(N)nc(N)c2n1)c1ccc(C(=O)N[C@@H](CCC(=O)O)C(=O)O)cc1	3.2µM*	1µM*!	?	0.04µM*!
CC1CCN(c2ccc(-c3cccc(NC(=O)c4ccco4)c3)nn2)CC1	-17%	-28%	2.5µM*	7.9µM*
Cc1nc2cc(NC(=O)[C@@H]3C[C@@H](Sc4ccccn4)CN3Cc3ccccc3F)ccc2s1	-19%	-21%	/	/

Source: PubChem (National Center for Advancing Translational Sciences (NCATS))
